Drawing on PubChem BioAssay (EPA / NIEHS), this text covers outcome and AC50 for 22 compounds.

One may read the AC50 as the midpoint of the concentration-response curve, whichever way the signal moves.

Test [1] concerns the target Cellular tumor antigen p53 (Homo sapiens) (UniProt P04637). The experiment in a line: TOX21_p53_BLA_p3_ratio: Tox21 HCT-116 p53 Agonism Beta-lactamase Assay, Ratio, Phase 3 (AID 2283596). The essentials:
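Cells were seeded at 4000/well, rested 5 h at 37C, then dosed with DMSO compound solutions (217-fold dilution) for 16 h. CCF4-AM substrate was loaded for 2 h at room temperature, and the 460/530 nm emission ratio was fitted for gain of signal versus DMSO.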

Test [2] can be described thus: TOX21_p53_BLA_p4_viability: Viability Assessment in the Tox21 HCT-116 p53 Agonism Beta-lactamase Assay, Phase 4 (AID 2283597).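 Note: hits lower the luminescence signal meaning cytotoxicity.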 Summed up: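 Readout: ATP luminescence (CellTiter-Glo), measured 30 min after reagent addition at RT. The reagent followed a 2 h CCF4-AM incubation, and the cells had been exposed to compound for 16 h at 37C.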
Test [3] concerns the target Cellular tumor antigen p53 (Homo sapiens) (UniProt P04637). The experiment in a line: TOX21_p53_BLA_p5_ratio: Tox21 HCT-116 p53 Agonism Beta-lactamase Assay, Ratio, Phase 5 (AID 2283599). Summed up:
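Beta-lactamase reporter ratio (blue 460 nm over green 530 nm, 405 nm excitation) after 2 h CCF4-AM loading, in HCT-116 cells exposed 16 h at 37 C to compounds pinned at 217-fold dilution. Increases relative to DMSO baseline scored.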

Test [4] has the same target. The experiment in a line: TOX21_p53_BLA_p4_ratio: Tox21 HCT-116 p53 Agonism Beta-lactamase Assay, Ratio, Phase 4 (AID 2283601). Summed up:
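Signal is the blue/green (460nm/530nm) ratio of cleaved versus uncleaved CCF4-AM substrate, read after 2 h substrate loading. Cells were HCT116 carrying the p53-responsive beta-lactamase reporter, dosed 16 h at 37C, 5% CO2; CellTiter-Glo measured in parallel.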

The nature of test [5]: TOX21_p53_BLA_p5_viability: Viability Assessment in the Tox21 HCT-116 p53 Agonism Beta-lactamase Assay, Phase 5 (AID 2283600). Summed up: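 Workflow: seed 4000 cells per well, wait 5 h, add compounds (DMSO, 217-fold dilution), incubate 16 h, load CCF4-AM 2 h, add CellTiter-Glo, read luminescence after 30 min.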
Test [6] is described as follows: Tanguay_ZF_120hpf_MORT_legacy: (Legacy) Oregon State University Tanguay Lab 120 Hour Post-fertilization zebrafish Assay for Mortality (AID 2283633).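 For AC50: fitted as increase in binary mortality versus DMSO negative control.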 Summed up: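 5D WT zebrafish, chorion removed 4 hpf; 1 embryo/well from 6 hpf; static exposure to 120 hpf, 28C, dark, sealed. Final DMSO 0.64%. Readout: binary mortality, brightfield, 24 + 120 hpf; DMSO as negative control.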

Test [7] in a line: Tanguay_ZF_120hpf_YSE_legacy: (Legacy) Oregon State University Tanguay Lab 120 Hour Post-fertilization zebrafish Assay for Yolk Sac Edema (AID 2283634).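 For AC50: actives raise the incidence of yolk sac edema above the DMSO baseline.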 Summed up:
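Dechorionate (pronase, 4 hpf) → place one 6 hpf embryo per well → static compound exposure, sealed and foil-covered, 28C, to 120 hpf → record yolk sac edema as present or absent. Final DMSO 0.64%.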

Test [8] is described as follows: Tanguay_ZF_120hpf_AXIS_legacy: (Legacy) Oregon State University Tanguay Lab 120 Hour Post-fertilization zebrafish Assay for Body Axis Malformation (AID 2283635).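 For AC50: potency for an increased fraction of larvae scored with body axis malformation.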 The essentials:
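Chorion is removed with pronase at 4 hpf, then single 6 hpf embryos are dosed (final DMSO 0.64%) and held statically at 28C in sealed, foil-covered plates. At 120 hpf body axis malformation is recorded as present or absent.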

A short description of test [9]: Tanguay_ZF_120hpf_EYE_legacy: (Legacy) Oregon State University Tanguay Lab 120 Hour Post-fertilization zebrafish Assay for Eye Malformation (AID 2283636).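 Note: binary presence or absence of eye malformation scored by brightfield in 120 hpf larvae.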 Summed up:
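Binary brightfield scoring of eye defects at 120 hpf after static exposure from 6 hpf of single pronase-dechorionated wild-type embryos (28C, 0.64% DMSO). Non-mortality endpoints omitted where embryos died; fit vs DMSO.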

A short description of test [10]: Tanguay_ZF_120hpf_SNOU_legacy: (Legacy) Oregon State University Tanguay Lab 120 Hour Post-fertilization zebrafish Assay for Snout Malformation (AID 2283637). Summed up: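 Binary snout-malformation call at 120 hpf in wild-type 5D embryos, chorion removed by pronase, under static exposure from 6 hpf at 28C (0.64% DMSO). Embryos dying by 24 or 120 hpf excluded.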

Each structure is given as a SMILES string. “And” between values parts separate entries of the source, which are not always exact repeats. Identical values can stand only once. Inconclusive results are not listed. The source holds several records for some structures; these can differ, active in one and inactive in another. The source made the active and inactive calls. Rule for the calls: active = hit-call score of the fitted dose curve at least 0.9, where 1 is the maximum; inconclusive = response in the unintended direction; inactive = score below 0.9.

Cellular tumor antigen p53 (Homo sapiens), sequence (P04637 whole entry, looked up): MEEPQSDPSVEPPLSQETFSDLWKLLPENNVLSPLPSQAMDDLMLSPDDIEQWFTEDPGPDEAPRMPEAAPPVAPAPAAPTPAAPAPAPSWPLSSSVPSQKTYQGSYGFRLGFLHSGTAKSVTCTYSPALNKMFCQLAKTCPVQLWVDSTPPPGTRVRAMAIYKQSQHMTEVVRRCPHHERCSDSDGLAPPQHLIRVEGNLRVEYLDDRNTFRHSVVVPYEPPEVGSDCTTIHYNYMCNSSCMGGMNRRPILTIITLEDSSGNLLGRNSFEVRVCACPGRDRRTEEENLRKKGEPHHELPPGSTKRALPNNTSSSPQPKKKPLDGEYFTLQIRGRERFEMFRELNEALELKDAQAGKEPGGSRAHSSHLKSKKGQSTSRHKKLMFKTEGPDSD

As to `COc1nc(C)nc(NC(=O)NS(=O)(=O)c2ccccc2OCCCl)n1`, the result in [1], in test [2], in [3] and in [4] was inactive.
As for `CCCN(CCC)c1c([N+](=O)[O-])cc(C(F)(F)F)c(N)c1[N+](=O)[O-]`, the AC50 is 81.1 µM (active) in test [1]; 20.7 µM (active) in test [2]; 67.5 µM (active) in test [3]; 21.4 µM (active) in test [5]; 44.2 µM (active) in test [4]. Also, the outcome in [6], in [7] and in test [8] was inactive.
For the compound `O=C(O)c1ccccc1`, the result in test [1], in [2], in test [3], in test [5], in test [4] and in test [6] was inactive. Moreover, the compound was called inactive in [7], in test [8], in test [9] and in test [10].
In the case of `CCCOC(=O)c1ccc(C(=O)OCCC)nc1`, the outcome in [1], in test [2], in test [3], in [4], in test [9] and in test [10] was inactive. Also, the AC50 in test [6] was 5.38 µM (active); in [7] it was 1.17 µM (active); in test [8] it was 0.968 µM (active).
Take `CCCCC(CC)COC(=O)c1ccccc1C(=O)O` (stereo not given): the result in test [1], in [2], in test [3], in test [5], in test [4] and in test [6] was inactive. Further, the compound was called inactive in test [7], in test [8] and in test [9].
For the compound `C#C[C@]1(O)CC[C@H]2[C@@H]3CCC4=CC(=O)CC[C@@H]4[C@H]3CC[C@@]21CC`, the outcome in test [1], in test [2], in test [3], in test [5], in test [4] and in test [6] was inactive. Further, the outcome in test [8], in [9] and in test [10] was inactive.
In the case of `OB(O)O`, the result in test [1], in test [2], in test [3], in test [4], in test [6] and in test [7] was inactive. Moreover, the call in test [8] and in test [9] was inactive.
As to `CC(=O)[C@H]1CC[C@H]2[C@@H]3CCC4=CC(=O)CC[C@]4(C)[C@H]3CC[C@]12C`, the outcome in test [1], in test [2], in test [3], in [5], in test [4] and in [6] was inactive. The result in [7], in [8] and in test [9] was inactive.
Turning to `Cc1nn(C)c(Oc2ccccc2)c1C=NOCc1ccc(C(=O)OC(C)(C)C)cc1`, the result in test [1], in test [2], in test [3], in test [5], in [4] and in test [7] was inactive. The outcome in test [8], in [9] and in test [10] was inactive. In test [6], the AC50 is 3.26 µM (active).
With `O=C(O)C1(C(=O)Nc2ccc(Cl)cc2Cl)CC1`, the result in test [1], in [2], in test [3], in test [5], in test [6] and in [9] was inactive. Besides, the outcome in test [10] was inactive. Besides, the AC50 in test [4] is 46.1 µM (active); in test [7], 32.3 µM (active); in [8] it was 10 µM (active).
Turning to `CN(C)C(=O)Nc1ccc(Cl)c(Cl)c1`, the result in test [1], in test [2], in test [3], in [5], in test [4] and in test [6] was inactive. Also, the result in [7] and in test [8] was inactive.
As to `CCN(Cc1c(F)cccc1Cl)c1c([N+](=O)[O-])cc(C(F)(F)F)cc1[N+](=O)[O-]`, the result in [1], in test [3], in test [5], in test [4], in test [6] and in [7] was inactive. The compound was classed as inactive in [8] and in test [9]. Also, the AC50 in test [2] is 26.3 µM (active).
Consider `Oc1ccc(C(c2ccc(O)cc2)C(Cl)(Cl)Cl)cc1`, for which the AC50 in [1] was 72.1 µM (active) and 74.2 µM (active); in test [2], 38.3 µM (active) and 80.7 µM (active); in test [3], 80.8 µM (active) and 85.1 µM (active); in test [5], 66.7 µM (active); in test [4], 64.5 µM (active) and 82.7 µM (active); in test [8], 63.4 µM (active). Also, the compound was classed as inactive in test [5], in test [6], in test [7] and in [9].
`CCCCCCC(C)OC(=O)COc1nc(F)c(Cl)c(N)c1Cl` (stereo not given): the result in test [1], in test [3], in [5], in test [6], in test [7] and in [8] was inactive. For the same compound, in [9], the compound was classed as inactive. Also, the values for the AC50 in [2] and in [4] were 76.9 µM (active) and 87.2 µM (active), respectively.
For the compound `CC(=O)S[C@@H]1CC2=CC(=O)CC[C@]2(C)[C@H]2CC[C@@]3(C)[C@@H](CC[C@@]34CCC(=O)O4)[C@H]12`, the outcome in test [1], in test [2], in test [3], in test [5], in [4] and in [6] was inactive. In addition, the call in [7], in test [8], in test [9] and in [10] was inactive.
Consider `CC(C)CCCCCCc1ccc(O)cc1`, for which the AC50 in [1] is 71.2 µM (active); in test [2], 25.6 µM (active) and 34.7 µM (active); in [3] it was 39.9 µM (active); in test [5], 37.2 µM (active); in [4], 46.2 µM (active) and 41.7 µM (active). Further, the outcome in test [1], in test [2], in test [3], in test [5], in test [4] and in test [6] was inactive. For the same compound, the compound was called inactive in test [7], in test [8] and in test [9].
In the case of `CC(C)(c1ccc(O)cc1)c1ccc(O)cc1`, the outcome in test [1], in test [2], in test [3], in test [5], in [4] and in [6] was inactive. Moreover, the call in [9] was inactive. For the same compound, the AC50 was 85.1 µM (active) in [2]; 75.9 µM (active) in test [4]; 16.4 µM (active) in test [6]; 41.7 µM (active) and 25.2 µM (active) and 38.1 µM (active) in test [7]; 36.5 µM (active) and 64.9 µM (active) and 25.3 µM (active) in test [8]; 40 µM (active) and 40.1 µM (active) in test [9]. Further, the AC50 in test [10] is 46.9 µM (active) and 47.9 µM (active) and 37.4 µM (active).
In the case of `CCOC(=O)c1ccc(O)cc1`, the result in test [1], in test [2], in [3], in test [4], in test [6] and in test [7] was inactive. The outcome in test [8] and in test [9] was inactive.
In the case of `CCOC(=O)NCCOc1ccc(Oc2ccccc2)cc1`, the result in test [1], in [2], in test [3], in test [5], in [4] and in test [6] was inactive. Besides, the result in [7], in test [8] and in test [9] was inactive.
For `CCSC(=O)N(CC(C)C)CC(C)C`, the result in test [1], in [2], in test [3], in [4], in test [6] and in test [7] was inactive. In addition, the compound was called inactive in [8] and in test [9].
For the compound `O=C(Nc1ccc([N+](=O)[O-])cc1Cl)c1cc(Cl)ccc1O`, the AC50 in test [1] is 299 nM (active) and 230 nM (active); in test [2], 235 nM (active) and 92 nM (active); in test [3], 315 nM (active) and 320 nM (active); in test [5] it was 0.174 µM (active); in test [4], 0.317 µM (active). Moreover, the compound was classed as inactive in test [5], in test [4], in [6], in test [7], in test [8] and in test [9].
For `CCCCOC(=O)C(C)Oc1ccc(Oc2ccc(C(F)(F)F)cn2)cc1` (stereo not given), the outcome in [1], in test [2], in test [3], in [5], in [4] and in test [6] was inactive. Also, the compound was classed as inactive in test [7], in test [8] and in [9].
